Results taken from PubChem BioAssay (NCI).
This is part of a sample that, as a whole, favours compounds with a hit. Of some 83,000 tested, about 20% had one in any assay.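 Percent growth is the endpoint: 0 to 100 indicates growth inhibition (40 means 60% inhibition), 0 means no net growth, and negative values indicate cell death.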 Activity calls are given as the source filed them. Rule for the calls: active = growth percent below 10; inactive = the rest.

tested on: SW-620 colon; test: NCI-60 one-dose screen, 48 h (100 = growth as untreated, 0 = no growth, -100 = all killed); conditions: 10 µM unless noted

| Structure (SMILES) | growth |
| --- | --- |
| Nc1nc(SCc2cccc([N+](=O)[O-])c2)c2[nH]cnc2n1 | 107% (inactive) |
| N/C(=N\c1nc2ccccc2[nH]1)NC(=O)Cc1cccc2ccccc12 | 85.6% (inactive) |
| O=C1NC(=O)c2cc([N+](=O)[O-])cc3cccc1c23 | 98.2% (inactive) |
| COc1ccc(C2CC(c3cc(OC)c(OC)c(OC)c3)=NN2C(C)=O)cc1OCC(=O)Nc1nc2ccc(C(F)(F)F)cc2s1 (stereo not given) | 84.7% (inactive) |
| O=C(N/N=C/c1ccc([N+](=O)[O-])cc1)c1ccc(Br)o1 | 104% (inactive) |
| O=C(NCc1ccccc1)C(Cl)Cl | 107% (inactive) |
| COc1cc2c(c(OC)c1OC)-c1ccc(NNC(N)=S)c(=O)cc1[C@@H](NC(C)=O)CC2 | 24.9% (inactive) |
| CC(C)OC(=O)Nc1cc(F)c(F)cc1F | 99.2% (inactive) |
| Nc1cc(C(=O)O)[nH]c(=S)n1 | 101% (inactive) |
| COc1ccc(OC)c(NC=O)c1 | 105% (inactive) |
| ClC1=C(Cl)C(Cl)=C(Cl)C1=Cc1ccccc1 | -56.2% (active) |
| O=C(O)c1cc([N+](=O)[O-])ccc1Br | 104% (inactive) |
| COC(=O)c1cc2c(=O)[nH]cc3c2c(n1)CCC3 | 103% (inactive) |
| CCN=C1C=CC(=C(c2ccc(N(CC)CC)cc2)c2ccc(N(CC)CC)cc2)c2ccccc21 | -42.9% (active) |
| O=c1[nH]c(CN2CCN(c3cccc(Cl)c3)CC2)nc2cc(Cl)ccc12 | 99.2% (inactive) |
| c1ccc2c(c1)CN(CCCN1CCOCC1)C2 | 107% (inactive) |
| Nc1cc(NN=C(c2ccc(O)cc2)c2ccc(O)cc2)c([N+](=O)[O-])cc1[N+](=O)[O-] | 101% (inactive) |
| O=c1cc(-c2ccccc2)oc2c(O)c(O)ccc12 | 58% (inactive) |
| COc1c(C(C)=O)c(OCCCCOc2c(C(C)=O)c(OC)c3ccoc3c2OC)c(OC)c2occc12 | 93.4% (inactive) |

| Structure (SMILES) | growth |
| --- | --- |
| CNc1cc(C(=O)O)nc(NC)n1 | 98.1% (inactive) |
| O=[N+]([O-])c1cc([N+](=O)[O-])c(NN=C(c2ccc(O)cc2)c2ccc(O)cc2)cc1Cl | -75% (active) |
| NC(=O)c1c(NC(=O)COC(=O)Cc2ccccc2F)sc2c1CCC2 | 97.4% (inactive) |
| CCCCOC(=O)c1c(C)[nH]c(/C=C2\N=C(c3ccc[nH]3)C=C2OC)c1C | 11.6% (inactive) |
| CC(C)[N+](C)(C)CC(O)COc1cccc2ccccc12 (stereo not given) | 99.7% (inactive) |
| CCCCCCCCCCCCNC(=S)N/N=C/c1ccccc1O | 91.8% (inactive) |
| COCc1nc2ccccc2[nH]1 | 106% (inactive) |
| CCCCCCCCCCCCCCNC(=O)Nc1ccc(Cl)c(Cl)c1 | 32.9% (inactive) |
| CCN(CC)CCSC(=O)C(O)(c1ccccc1)C1CCCC1 (stereo not given) | 102% (inactive) |
| C=C1C(=O)O[C@H]2[C@H]1CC/C(COC(=O)NCc1ccc(Cn3c(=O)sn(-c4ccc(Cl)cc4)c3=O)cc1)=C\CC[C@@]1(C)O[C@@H]21 | 6.67% (active) |
| CCOC(=O)c1c[nH]c2cc(OCC3CC3)c(OCC3CC3)cc2c1=O | 100% (inactive) |
| Cc1cc(NN=C(c2ccc(O)cc2)c2ccc(O)cc2)c([N+](=O)[O-])cc1[N+](=O)[O-] | 71.4% (inactive) |
| Nc1nnc(CSc2nnc3n(Cc4ccccc4)c(=O)c4c5c(sc4n23)CCCC5)s1 | 110% (inactive) |
| N#Cc1c(Cl)nc(SCC2CO2)nc1-c1ccccc1 (stereo not given) | 111% (inactive) |
| O=C(C[n+]1ccn(CC(OCc2ccc(Cl)cc2Cl)c2ccc(Cl)cc2Cl)c1)c1ccc(F)cc1 (stereo not given) | -89.9% (active) |
| O=C(O)CSCc1nnc2n(Cc3ccccc3)c(=O)c3c4c(sc3n12)CCCC4 | 107% (inactive) |
| COc1ccc(OC)c([N+](=O)[O-])c1C(=O)CNC(C)=O | 106% (inactive) |
| COc1ccc2c3ccnc(C(F)(F)F)c3n(CCCCN)c2c1 | 38.5% (inactive) |

tested on: MCF7 breast; test: as above; conditions: 10 µM unless noted

| Structure (SMILES) | growth |
| --- | --- |
| Nc1nc(SCc2cccc([N+](=O)[O-])c2)c2[nH]cnc2n1 | 88% (inactive) |
| N/C(=N\c1nc2ccccc2[nH]1)NC(=O)Cc1cccc2ccccc12 | 59.4% (inactive) |
| O=C1NC(=O)c2cc([N+](=O)[O-])cc3cccc1c23 | 90% (inactive) |
| COc1ccc(C2CC(c3cc(OC)c(OC)c(OC)c3)=NN2C(C)=O)cc1OCC(=O)Nc1nc2ccc(C(F)(F)F)cc2s1 (stereo not given) | 65% (inactive) |
| O=C(N/N=C/c1ccc([N+](=O)[O-])cc1)c1ccc(Br)o1 | 71.2% (inactive) |
| O=C(NCc1ccccc1)C(Cl)Cl | 90.1% (inactive) |
| COc1cc2c(c(OC)c1OC)-c1ccc(NNC(N)=S)c(=O)cc1[C@@H](NC(C)=O)CC2 | 10.1% (inactive) |
| CC(C)OC(=O)Nc1cc(F)c(F)cc1F | 94.3% (inactive) |
| COc1ccc(OC)c(NC=O)c1 | 96.4% (inactive) |
| ClC1=C(Cl)C(Cl)=C(Cl)C1=Cc1ccccc1 | -29.3% (active) |
| O=C(O)c1cc([N+](=O)[O-])ccc1Br | 95.8% (inactive) |
| COC(=O)c1cc2c(=O)[nH]cc3c2c(n1)CCC3 | 94.1% (inactive) |
| O=c1[nH]c(CN2CCN(c3cccc(Cl)c3)CC2)nc2cc(Cl)ccc12 | 86.2% (inactive) |
| c1ccc2c(c1)CN(CCCN1CCOCC1)C2 | 94.6% (inactive) |
| Nc1cc(NN=C(c2ccc(O)cc2)c2ccc(O)cc2)c([N+](=O)[O-])cc1[N+](=O)[O-] | -60.5% (active) |
| O=c1cc(-c2ccccc2)oc2c(O)c(O)ccc12 | 60.9% (inactive) |
| COc1c(C(C)=O)c(OCCCCOc2c(C(C)=O)c(OC)c3ccoc3c2OC)c(OC)c2occc12 | 64.4% (inactive) |

| Structure (SMILES) | growth |
| --- | --- |
| O=[N+]([O-])c1cc([N+](=O)[O-])c(NN=C(c2ccc(O)cc2)c2ccc(O)cc2)cc1Cl | -65.4% (active) |
| NC(=O)c1c(NC(=O)COC(=O)Cc2ccccc2F)sc2c1CCC2 | 88.8% (inactive) |
| CCCCOC(=O)c1c(C)[nH]c(/C=C2\N=C(c3ccc[nH]3)C=C2OC)c1C | -44.2% (active) |
| CC(C)[N+](C)(C)CC(O)COc1cccc2ccccc12 (stereo not given) | 102% (inactive) |
| CCCCCCCCCCCCNC(=S)N/N=C/c1ccccc1O | 51% (inactive) |
| COCc1nc2ccccc2[nH]1 | 88.7% (inactive) |
| CCCCCCCCCCCCCCNC(=O)Nc1ccc(Cl)c(Cl)c1 | 30% (inactive) |
| CCN(CC)CCSC(=O)C(O)(c1ccccc1)C1CCCC1 (stereo not given) | 114% (inactive) |
| C=C1C(=O)O[C@H]2[C@H]1CC/C(COC(=O)NCc1ccc(Cn3c(=O)sn(-c4ccc(Cl)cc4)c3=O)cc1)=C\CC[C@@]1(C)O[C@@H]21 | 33.1% (inactive) |
| CCOC(=O)c1c[nH]c2cc(OCC3CC3)c(OCC3CC3)cc2c1=O | 104% (inactive) |
| Cc1cc(NN=C(c2ccc(O)cc2)c2ccc(O)cc2)c([N+](=O)[O-])cc1[N+](=O)[O-] | 32% (inactive) |
| Nc1nnc(CSc2nnc3n(Cc4ccccc4)c(=O)c4c5c(sc4n23)CCCC5)s1 | -30.9% (active) |
| N#Cc1c(Cl)nc(SCC2CO2)nc1-c1ccccc1 (stereo not given) | 83.9% (inactive) |
| O=C(C[n+]1ccn(CC(OCc2ccc(Cl)cc2Cl)c2ccc(Cl)cc2Cl)c1)c1ccc(F)cc1 (stereo not given) | -84% (active) |
| O=C(O)CSCc1nnc2n(Cc3ccccc3)c(=O)c3c4c(sc3n12)CCCC4 | 110% (inactive) |
| COc1ccc2c3ccnc(C(F)(F)F)c3n(CCCCN)c2c1 | 35.5% (inactive) |
